Reference: PubChem BioAssay (NCATS)
Records with an inconclusive call do not appear. Cut-off read from the data, not from the text of the source, unless noted: active = potency below about 10 µM; inactive = the rest.

target: Lysosomal acid glucosylceramidase (Homo sapiens) (UniProt P04062); assay: Glucocerebrosidase-p2 (AID 348); conditions: purified GBA, blue fluorogenic substrate, 40 min; note: potency is the fitted concentration of half-maximal effect
In short: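 Compounds titrated from 0.6 nM upwards against 0.2 nM enzyme in pH 5.9 citric acid/KH2PO4, taurocholate, tween-20; blue fluorogenic substrate 80 uM, 40 min room temperature, stopped and read Ex 365/Em 440 for AC50.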

Chain of Lysosomal acid glucosylceramidase (Homo sapiens) (P04062 whole entry, looked up): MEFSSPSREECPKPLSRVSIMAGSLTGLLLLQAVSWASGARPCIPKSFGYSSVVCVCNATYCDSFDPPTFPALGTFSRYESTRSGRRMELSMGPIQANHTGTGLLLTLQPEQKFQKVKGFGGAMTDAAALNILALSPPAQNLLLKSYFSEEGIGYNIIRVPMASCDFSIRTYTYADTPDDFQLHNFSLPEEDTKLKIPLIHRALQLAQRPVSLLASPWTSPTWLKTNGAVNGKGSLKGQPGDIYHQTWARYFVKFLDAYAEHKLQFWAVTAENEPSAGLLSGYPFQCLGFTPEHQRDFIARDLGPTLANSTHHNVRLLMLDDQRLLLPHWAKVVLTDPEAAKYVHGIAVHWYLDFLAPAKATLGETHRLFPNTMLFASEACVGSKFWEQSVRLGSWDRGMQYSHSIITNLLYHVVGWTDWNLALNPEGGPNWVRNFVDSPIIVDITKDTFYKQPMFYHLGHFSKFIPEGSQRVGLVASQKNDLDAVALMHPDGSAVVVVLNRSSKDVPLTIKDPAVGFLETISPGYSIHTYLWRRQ

Potency, inactive:
O=C(Nc1cccc(F)c1)N1CCC2(CC1)CCN(C(=O)c1csnn1)CC2 > 11.4 µM
COC(=O)N1CCC2(CC1)CCN(c1ccccc1)CC2 > 11.4 µM
N#Cc1cccc(NC(=O)N2CCC3(CC2)CCN(C(=O)c2ccco2)CC3)c1 > 11.4 µM
O=C(c1cnccn1)N1CCC[C@@]2(CCN(c3ccncc3)C2)C1 > 11.4 µM
CS(=O)(=O)N1CCC2(CC1)CN(Cc1cc(C(F)(F)F)cc(C(F)(F)F)c1)C2 > 11.4 µM
Cn1cccc1C(=O)N1CCC[C@@]2(CCN(Cc3cc(C(F)(F)F)cc(C(F)(F)F)c3)C2)C1 > 11.4 µM
N#Cc1ccc(CN2CCCC3(CCN(C(=O)c4cccc(F)c4)CC3)C2)cc1 > 11.4 µM
COc1ccc(NC(=O)N2CC3(CCN(C(C)=O)CC3)C2)cc1 > 11.4 µM
N#Cc1cccc(NC(=O)N2CCC3(CC2)CCN(C(=O)c2csnn2)CC3)c1 > 11.4 µM
COc1ccccc1CN1CCC2(CC1)CCN(C(C)=O)CC2 > 11.4 µM
Cc1noc(C)c1C(=O)N1CCC2(CCN(C(=O)Nc3ccccc3)CC2)CC1 > 11.4 µM
O=C(Oc1ccccc1)N1CCC2(CC1)CN(c1ccccc1)C2 > 11.4 µM
COC(=O)N1CCC[C@@]2(CCN(C(c3ccccc3)c3ccccc3)C2)C1 > 11.4 µM
Cn1cccc1C(=O)N1CCC2(CC1)CCN(c1ccccc1)CC2 > 11.4 µM
CC(=O)N1CCC2(CC1)CN(c1ccccn1)C2 > 11.4 µM
CS(=O)(=O)N1CCC2(CC1)CN(c1cccc(-c3ccccc3)c1)C2 > 11.4 µM
CC(C)CN1CC[C@@]2(CCCN(C(=O)c3cnccn3)C2)C1 > 11.4 µM
Cn1cccc1C(=O)N1CCC2(CCCN(c3ccccc3)C2)CC1 > 11.4 µM
O=C(c1csnn1)N1CCC[C@@]2(CCN(Cc3nccs3)C2)C1 > 11.4 µM
O=C(c1ccco1)N1CCC2(CC1)CN(Cc1cc(C(F)(F)F)cc(C(F)(F)F)c1)C2 > 11.4 µM
CC(C)NC(=O)N1CC[C@@]2(CCCN(C(=O)c3cc(C(F)(F)F)cc(C(F)(F)F)c3)C2)C1 > 11.4 µM
COCC(=O)N1CCC[C@@]2(CCN(Cc3ccccc3OC)C2)C1 > 11.4 µM
COc1ccccc1CN1CCCC2(CCN(S(C)(=O)=O)CC2)C1 > 11.4 µM
O=C(c1cc(C(F)(F)F)cc(C(F)(F)F)c1)N1CCC[C@@]2(CCN(Cc3ccncc3)C2)C1 > 11.4 µM
Cc1cccc(CNc2ncnc3ccc(-c4cccc(C#N)c4)cc23)c1 > 11.4 µM
O=C(c1ccncc1)N1CCC2(CC1)CCN(c1cccc(-c3ccccc3)c1)CC2 > 11.4 µM
CS(=O)(=O)N1CCC2(CC1)CN(Cc1nccs1)C2 > 11.4 µM
c1ccc(-c2cccc(N3CC[C@@]4(CCCNC4)C3)c2)cc1 > 11.4 µM
CC(=O)N1CCC2(CC1)CN(c1ccccc1)C2 > 11.4 µM
CC(C)CN1CC[C@@]2(CCCN(S(=O)(=O)c3ccccc3)C2)C1 > 11.4 µM
Cc1noc(C)c1C(=O)N1CCC[C@@]2(CCN(Cc3ccccc3)C2)C1 > 11.4 µM
O=C(c1csnn1)N1CCC2(CC1)CN(c1ccccc1)C2 > 11.4 µM
COCC(=O)N1CCC[C@@]2(CCN(C(=O)Nc3cccc(F)c3)C2)C1 > 11.4 µM
O=C(c1csnn1)N1CCC2(CC1)CN(c1ccccn1)C2 > 11.4 µM
COc1ccc(C(=O)N2CCC3(CCN(C)CC3)CC2)cc1 > 11.4 µM
CS(=O)(=O)N1CCC2(CCCN(C(=O)Nc3cccc(C#N)c3)C2)CC1 > 11.4 µM
Cc1noc(C)c1C(=O)N1CCC2(CCN(Cc3cc(C(F)(F)F)cc(C(F)(F)F)c3)CC2)CC1 > 11.4 µM
CC(C)NC(=O)N1CC2(CCN(C(=O)c3ccco3)CC2)C1 > 11.4 µM
CC(=O)N1CCC2(CC1)CN(C(c1ccccc1)c1ccccc1)C2 > 11.4 µM
COc1ccc(NC(=O)N2CC[C@@]3(CCCN(C(=O)c4csnn4)C3)C2)cc1 > 11.4 µM

system: not listed separately; assay: AP1 Signaling Pathway (AID 357; active = well fitted curve in either direction with a large enough effect, not every such curve was filed as active;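 note: ME-180 reporter cells stimulated with EGF at its EC50 level; % is set by controls: 0 for no effect and ±100 for the full control effect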); conditions: ME-180 (cervical carcinoma) AP-1-bla reporter, EGF-induced, beta-lactamase ratio, 5 h; at 7.69 µM (top of the series) unless noted
In short: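 Cells are seeded overnight, exposed to compound titrations and an EC50 level of EGF for 5 hours at 37 °C, then loaded with CCF4 dye for 2.5 hours. Beta-lactamase activity under the AP-1 element is read as a blue/green ratio.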

Activity change, negative = inhibition, inactive:
O=C(Nc1cccc(F)c1)N1CCC2(CC1)CCN(C(=O)c1csnn1)CC2 -8.39%
COC(=O)N1CCC2(CC1)CCN(c1ccccc1)CC2 8.46%
N#Cc1cccc(NC(=O)N2CCC3(CC2)CCN(C(=O)c2ccco2)CC3)c1 -7.83%
O=C(c1cnccn1)N1CCC[C@@]2(CCN(c3ccncc3)C2)C1 -3.24%
CS(=O)(=O)N1CCC2(CC1)CN(Cc1cc(C(F)(F)F)cc(C(F)(F)F)c1)C2 5.66%
Cn1cccc1C(=O)N1CCC[C@@]2(CCN(Cc3cc(C(F)(F)F)cc(C(F)(F)F)c3)C2)C1 8.92%
N#Cc1ccc(CN2CCCC3(CCN(C(=O)c4cccc(F)c4)CC3)C2)cc1 19.4%
COc1ccc(NC(=O)N2CC3(CCN(C(C)=O)CC3)C2)cc1 8.48%
N#Cc1cccc(NC(=O)N2CCC3(CC2)CCN(C(=O)c2csnn2)CC3)c1 -16.5%
COc1ccccc1CN1CCC2(CC1)CCN(C(C)=O)CC2 -6.68%
Cc1noc(C)c1C(=O)N1CCC2(CCN(C(=O)Nc3ccccc3)CC2)CC1 -7.04%
O=C(Oc1ccccc1)N1CCC2(CC1)CN(c1ccccc1)C2 3.75%
COC(=O)N1CCC[C@@]2(CCN(C(c3ccccc3)c3ccccc3)C2)C1 -2.49%
Cn1cccc1C(=O)N1CCC2(CC1)CCN(c1ccccc1)CC2 -11.3%
CC(=O)N1CCC2(CC1)CN(c1ccccn1)C2 -8.91%
CS(=O)(=O)N1CCC2(CC1)CN(c1cccc(-c3ccccc3)c1)C2 6.38%
CC(C)CN1CC[C@@]2(CCCN(C(=O)c3cnccn3)C2)C1 6.22%
Cn1cccc1C(=O)N1CCC2(CCCN(c3ccccc3)C2)CC1 -3.96%
O=C(c1csnn1)N1CCC[C@@]2(CCN(Cc3nccs3)C2)C1 2.1%
O=C(c1ccco1)N1CCC2(CC1)CN(Cc1cc(C(F)(F)F)cc(C(F)(F)F)c1)C2 5.99%
CC(C)NC(=O)N1CC[C@@]2(CCCN(C(=O)c3cc(C(F)(F)F)cc(C(F)(F)F)c3)C2)C1 8.49%
COCC(=O)N1CCC[C@@]2(CCN(Cc3ccccc3OC)C2)C1 -5.37%
COc1ccccc1CN1CCCC2(CCN(S(C)(=O)=O)CC2)C1 -4.49%
O=C(c1cc(C(F)(F)F)cc(C(F)(F)F)c1)N1CCC[C@@]2(CCN(Cc3ccncc3)C2)C1 -6.9%
Cc1cccc(CNc2ncnc3ccc(-c4cccc(C#N)c4)cc23)c1 -19.4%
O=C(c1ccncc1)N1CCC2(CC1)CCN(c1cccc(-c3ccccc3)c1)CC2 -1.52%
CS(=O)(=O)N1CCC2(CC1)CN(Cc1nccs1)C2 -7.04%
c1ccc(-c2cccc(N3CC[C@@]4(CCCNC4)C3)c2)cc1 1.23%
CC(=O)N1CCC2(CC1)CN(c1ccccc1)C2 10.4%
CC(C)CN1CC[C@@]2(CCCN(S(=O)(=O)c3ccccc3)C2)C1 1.83%
Cc1noc(C)c1C(=O)N1CCC[C@@]2(CCN(Cc3ccccc3)C2)C1 -8.33%
O=C(c1csnn1)N1CCC2(CC1)CN(c1ccccc1)C2 -4.3%
COCC(=O)N1CCC[C@@]2(CCN(C(=O)Nc3cccc(F)c3)C2)C1 -14.2%
O=C(c1csnn1)N1CCC2(CC1)CN(c1ccccn1)C2 -7.48%
COc1ccc(C(=O)N2CCC3(CCN(C)CC3)CC2)cc1 -25.4%
CS(=O)(=O)N1CCC2(CCCN(C(=O)Nc3cccc(C#N)c3)C2)CC1 2.54%
Cc1noc(C)c1C(=O)N1CCC2(CCN(Cc3cc(C(F)(F)F)cc(C(F)(F)F)c3)CC2)CC1 -3.69%
CC(C)NC(=O)N1CC2(CCN(C(=O)c3ccco3)CC2)C1 -14.7%
CC(=O)N1CCC2(CC1)CN(C(c1ccccc1)c1ccccc1)C2 14.1%
COc1ccc(NC(=O)N2CC[C@@]3(CCCN(C(=O)c4csnn4)C3)C2)cc1 -1.53%
